GDH-TPI counter-1 – inhibits GDH-TPI coupling enzymes, artifact for Mtb FBA screen. GDH-TPI coupled enzyme counterscreen, NADH absorbance. inhibition, % at 4.8 µM. 360,000 tested, 1.2% active. AID 588335; in the data active means inhibition above about 30%;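 further: 0% = DMSO wells and 100% = wells lacking the enzyme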
FBA Mtb inh – Mtb fructose-bisphosphate aldolase inhibition; P9WQA3; purified M. tuberculosis FBA, fluorescence read-out; inhibition, % at 1 µM; 360,000 tested, 2.3% active;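 further: 0% = vehicle and 100% = reference inhibitor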
RecA splice inh – blocks M. tuberculosis RecA intein splicing | P9WHJ3 | cell-free RecA intein splicing, fluorescence | 290,000 tested, 0.75% active | inhibition, % (concentration not given with the values); in the data active means inhibition above about 30%;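 further: 0% = vehicle wells and 100% = reference inhibitor control wells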
Target sequence (P9WHJ3 whole entry, looked up, canonical isoform): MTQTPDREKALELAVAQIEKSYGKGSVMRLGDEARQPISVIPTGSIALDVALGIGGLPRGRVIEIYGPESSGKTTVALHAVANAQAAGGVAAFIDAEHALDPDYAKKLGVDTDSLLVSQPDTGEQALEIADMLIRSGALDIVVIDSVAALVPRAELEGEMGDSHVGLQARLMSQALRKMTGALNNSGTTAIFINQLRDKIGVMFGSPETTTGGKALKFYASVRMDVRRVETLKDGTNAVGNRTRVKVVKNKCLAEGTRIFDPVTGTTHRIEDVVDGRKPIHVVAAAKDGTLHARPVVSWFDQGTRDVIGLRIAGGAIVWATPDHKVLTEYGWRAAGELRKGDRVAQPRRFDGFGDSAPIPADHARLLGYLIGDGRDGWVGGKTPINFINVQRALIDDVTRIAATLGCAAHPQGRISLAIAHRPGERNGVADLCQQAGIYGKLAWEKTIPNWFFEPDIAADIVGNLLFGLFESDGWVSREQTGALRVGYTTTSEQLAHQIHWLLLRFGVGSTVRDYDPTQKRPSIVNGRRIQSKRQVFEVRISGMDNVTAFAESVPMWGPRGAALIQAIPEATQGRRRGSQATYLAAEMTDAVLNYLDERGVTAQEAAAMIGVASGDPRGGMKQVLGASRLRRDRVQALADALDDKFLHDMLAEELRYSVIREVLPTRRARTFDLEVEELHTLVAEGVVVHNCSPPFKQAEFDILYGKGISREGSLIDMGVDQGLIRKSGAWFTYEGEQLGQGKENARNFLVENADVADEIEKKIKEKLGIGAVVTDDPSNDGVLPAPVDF
CCHFV vOTU inh – CCHFV vOTU protease inhibition; Pep-AMC fluorescence; inhibition, % at 11.5 µM; AID 651958; 370,000 tested, 0.55% active; in the data active means inhibition above about 30%; further: 0% = vehicle wells with enzyme and 100% = no enzyme wells
Mtb FBA confirm – confirmation of M. tuberculosis fructose-bisphosphate aldolase inhibitors; 5,600 tested, 78% active; shares compounds with FBA Mtb inh; inhibition, % at 1 µM; purified M. tuberculosis FBA, fluorescence read-out;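 further: 0% = vehicle wells and 100% = reference inhibitor wells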
GDH-TPI counter-2 – inhibits GDH-TPI coupling enzymes, flagging Mtb FBA hits. shares compounds with FBA Mtb inh. AID 652141. 5,600 tested, 81% active. inhibition, % at 1 µM. GDH-TPI coupled enzyme counterscreen, fluorescence; in the data active means inhibition above about 10%
Numbers without * were called inactive; i = inactive; x = no result given; + = active, no number; ! = not confirmed by another sample. Rows were chosen to be rich in hits. Some 4.2% of all compounds tested hit in one or more screens of this group. Unless noted, no stated cut-off is given here; in the data, active means inhibition above about 27%; inactive means the rest.

SMILES	GDH-TPI counter-1	FBA Mtb inh	RecA splice inh	CCHFV vOTU inh	Mtb FBA confirm	GDH-TPI counter-2
COc1cccc(OCC(=O)NNC(=O)c2ccc3ccccc3c2O)c1	11.6	28.5*	-5.8	-4.5	+	+
CC(C)C[C@H]1CN(CCCC[C@H]2CNC(=O)C(=O)N2Cc2ccccc2)C(=O)C(=O)N1CCC1CCCCC1	x	x	x	22.0	x	x
Nc1ccc2nc(-c3ccccc3)c(-c3ccccc3)nc2c1	7.0	1.9	-207.2	18.3	x	x
CC1CCN(C(c2cc3cc4c(cc3[nH]c2=O)OCO4)c2nnnn2CC2CCCO2)CC1 (stereo not given)	6.5	3.5	-4.3	x	x	x
CCOC(=O)c1ccc2[nH]c(C)cc(=O)c2c1	13.5	36.3*	0.0	-13.4	+	196.2*
CCOc1cc(C=NN=C2c3ccccc3-c3ccccc32)ccc1O	17.2	-0.8	x	13.6	x	x
Cc1coc(C)c1C(=O)Nc1ccc2ccccc2c1	-4.8	-1.6	-1.2	-0.1	x	x
Clc1ccccc1-c1nnc(-c2ccc3c(c2)OCO3)o1	0.9	32.8*	12.4	-6.6	92.7*	62.8*
O=C(/C=C/c1ccccc1)NC(=S)Nc1ccccc1	25.4	27.5*	2.2	9.8	6.1	-0.7
Cc1ccc(S(=O)(=O)N(Cc2ccc(C(F)(F)F)cc2)C(=O)N2CCN(C)CC2)cc1	2.1	0.5	-0.6	-10.1	x	x
CCCCN(C)C(=O)c1cc2cc3ccc(OC)cc3nc2o1	15.1	78.0*	-1.1	-97.7	3.0	2.1
O=C(COc1ccc2c3c(c(=O)oc2c1)CCC3)N[C@@H](Cc1ccccc1)C(=O)O	20.6	27.4*	-1.3	3.0	8.7	-5.8
CC(C)(C)NC(=O)Nc1ccc2nccnc2c1	11.5	60.7*	-8.5	-112.4	-0.2	-5.0
CCCn1c(=O)c(C(=O)OCC)c(O)c2cc(Br)ccc21	-3.5	-7.2	-2.5	-7.3	x	x
CC(=O)Nc1ccc(CC(=O)O)cc1	1.4	-1.5	-1.8	-4.3	x	x
Cc1c(C)c2ccc(OCC(=O)N3C[C@H]4C[C@@H](C3)c3cccc(=O)n3C4)c(C)c2oc1=O	13.7	33.7*	x	-9.6	68.0*	39.9*
CCC1CCCCN1C(=O)COc1ccc2c3c(c(=O)oc2c1)CCC3 (stereo not given)	9.1	23.2	x	-7.0	x	x
COc1ccccc1NC(=O)Cc1nnc(SCC(=O)c2ccc(F)cc2)n1C	11.2	0.8	1.7	-6.5	x	x
CCOC(=O)c1cc2cc(OC)ccc2[nH]1	5.3	41.5*	4.6	-5.8	45.0*	42.0*
Cc1ccccc1CNC(=O)c1ccccc1C	2.3	1.4	2.0	3.4	x	x
COc1ccc(OC)c(/C=C2\N=C(c3ccccc3)OC2=O)c1	8.1	-0.2	-15.3	3.1	x	x
O=C(NCCN1CCOCC1)c1cc(-c2ccccc2Cl)nc2ccccc12	5.6	-0.7	-2.1	-0.1	x	x
O=C(NC1CCCCCC1)c1cc(=O)[nH]c2ccc(S(=O)(=O)N3CCOCC3)cc12	5.5	-2.6	-2.0	-17.2	x	x
Cc1ccc2[nH]c3c(c2c1)CN(C(=O)CN1CC(C)OC(C)C1)CC3 (stereo not given)	-2.6	0.6	x	-0.9	x	x
COc1ccc2oc(C(=O)OCC(=O)NCC3CCCO3)c(C)c2c1 (stereo not given)	8.6	36.0*	-3.0	-23.0	90.9*	81.4*
SMILES	GDH-TPI counter-1	FBA Mtb inh	RecA splice inh	CCHFV vOTU inh	Mtb FBA confirm	GDH-TPI counter-2
FC(F)(F)c1ccc2c(c1)NCC1CCCN21 (stereo not given)	24.4	45.2*	-4.2	-18.3	54.2*	49.9*
O=C(Oc1ccccc1/C=C\C(=O)c1cc2ccccc2o1)c1ccccc1	7.4	0.0	-2.4	2.7	x	x
O=c1[nH]c2cc3c(cc2cc1CN(Cc1nnnn1CC1CCCO1)C1CCCC1)OCO3 (stereo not given)	11.5	75.6*	-11.9	3.6	33.3*	28.9*
O=C(O)CN(c1ccc2c(c1)OCCO2)S(=O)(=O)c1ccccc1	3.1	17.4	-2.5	2.8	x	x
C/C=C(\C)C(=O)O[C@@H]([C@H](O)c1cc2ccc(=O)oc2cc1OC)C(C)(C)O	17.9	38.5*	x	-17.3	42.0*	22.6*
COc1ccc(-c2oc3cccnc3c2/C=C/c2ccc(OC)c(OC)c2)cc1	15.3	93.5*	-18.9	4.7	+	195.2*
Oc1cccc(NC(=S)Nc2ccc(SC(F)F)cc2)c1	11.5	2.6	1.1	20.5	x	x
Cc1ccc(OCC(=O)NNC(=O)C2CSC3(C)CCC(=O)N23)cc1C (stereo not given)	-3.2	-2.7	x	-5.4	x	x
Cc1ccc2nc(-c3ccc(NC(=O)COC(=O)c4ccco4)cc3)sc2c1	20.6	10.5	0.0	-17.8	x	x
CCS(CC)=NS(=O)(=O)c1ccc(NC(C)=O)cc1	-1.3	63.9*	-1.1	8.2	98.3*	86.7*
Cc1nc(N)nc(N/N=C/c2ccccc2)n1	12.3	-5.0	-3.4	-2.9	x	x
COc1ccc(OC)c(/C=N/NC(=O)c2[nH]nc3c2CCc2ccccc2-3)c1	14.8	44.7*	-0.2	-12.5	+	+
CCc1cc(=O)oc2cc(C)cc(OCC(=O)NCc3ccccn3)c12	0.0	83.5*	-1.1	-19.6	196.2*	143.8*
COc1ccc(OC)c(/C=N\NC(=O)c2c(C)nc3cc(C)ccn23)c1	16.9	60.4*	-0.2	-103.5	+	+
Cc1ccc(CNC(=O)CN(Cc2cccs2)C(=O)C2(C)CC(=O)N=C3C=CC=CN32)cc1 (stereo not given)	14.4	80.3*	0.2	-102.6	50.7*	39.1*
O=C(Nc1ccc(-c2nc3ccccc3o2)cc1)c1cc(-n2cnnc2)ccc1Cl	22.9	8.3	0.0	-1.7	x	x
Cc1ccn2cc(-c3cccc(NC(=O)C(C)C)c3)nc2c1	10.4	39.9*	x	-2.4	112.8*	86.6*
O=C(NCc1ccccn1)c1ccc2c(c1)N(Cc1ccccc1)CCS2	7.2	93.6*	2.3	-98.9	3.0	0.1
C=COCCCNc1ncnc2sc(-c3ccccc3)cc12	12.9	38.1*	5.1	-13.0	51.4*	40.1*
COCCNC(=O)CN1C(=O)NC2(CCCc3ccccc32)C1=O (stereo not given)	9.9	3.6	2.8	-4.0	x	x
c1ccc(Nc2cccc3c(Nc4ccccc4)cccc23)cc1	11.3	28.0*	16.0	-7.7	35.7*	34.4*
CCc1cc(=O)oc2cc(C)cc(OCC(=O)NCc3ccncc3)c12	6.9	49.2*	0.8	-11.1	160.6*	137.2*
O=C(c1ccccc1Cl)N1N=C(c2cccs2)CC1c1cccc(O)c1 (stereo not given)	2.3	-0.9	7.0	20.2	x	x
N#Cc1cnn2c3c(cnc12)C(=O)N1CCc2ccccc2C1C3 (stereo not given)	-6.1	27.3*	-26.7	3.6	87.1*	63.7*
Nc1cccc2[nH]c(=O)c3ccccc3c12	17.9	60.7*	x	-48.6	198.9*	157.5*
Cc1ccc(/C=C2\OC(=O)c3ccccc32)cc1	22.9	45.2*	-1.7	-27.4	-2.4	-6.1
COc1ccc(OC)c(/C=N/NC(=O)CN2CCSCC2)c1	15.5	85.4*	-1.3	-105.1	76.9*	66.4*
C=CCC[C@@H](Cc1ccc(F)cc1)C(=O)OC[C@@H](NC(=O)[C@H](CC=C)CC(=O)N(CCO)Cc1ccccc1)c1ccccc1	5.8	-1.6	x	24.4	x	x
O=C(Nc1nc2ccc(SC(F)F)cc2s1)c1ccc(NS(=O)(=O)c2ccc(F)c(F)c2)cc1	29.3	54.8*	0.6	14.1	+	+
